# Sampled rows, rich in hits. Any-hit rate of the full collection: about 9.8%.
# HPGD block – blocks human HPGD enzyme activity. P15428. purified HPGD, NADH fluorescence kinetic, PGE2 substrate. Potency, µM, for the others: at the highest dose activity change, negative = inhibition, actives largely listed as inhibitors. 150,000 tested, 4.3% active; active means well fitted inhibition curve with a large enough effect, not every such curve was filed as active; inconclusive means small, poorly fitted or top-dose-only effect, or another doubt; inactive means no such curve, though single readings can be large or run the other way; further: potency means the concentration at half of the fitted maximal effect; on the % scale 0 is the no-effect control and ±100 the full control effect
#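 20 nM HPGD preincubated 15 min at room temperature with compound in 50 mM Tris-HCl pH 8, 0.01% Tween 20. Started with 1 mM NAD+ and 30 uM prostaglandin E2; NADH fluorescence (360/450 nm) read 5 times over 30-s intervals, last minus first.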
# HttQ103 aggreg – reduces HttQ103-GFP aggregates in PC12 cells; 220,000 tested, 1.1% active; Potency, µM (titrated, usually from 46.1 µM), inactives show at the top dose activity change, negative = inhibition, most hits filed as inhibitors; AID 1688; PC12 HttQ103-GFP aggregates, Acumen cytometry, 40 h; further: potency means the concentration at half of the fitted maximal effect; on the % scale 0 is the no-effect control and ±100 the full control effect; nearly all actives have a fitted effect of over 60% in size
#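 PC12/HTTQ103-GFP, ecdysone-inducible; teb 100 nM; cpd qHTS titration; GFP aggregates read on laser cytometer, Ex 488/Em 500-530 nm.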
# HTT cytoprotect – Huntington cell model cytoprotection by ATP luminescence. Potency, µM (highest dose often 56.4 µM), for the others: cytoprotection (ATP increase), most hits filed as activators. 230,000 tested, 0.14% active. PC12 HTT-Q103 induced, cytoprotection, ATP luminescence, 40 h; further: potency means the concentration at half of the fitted maximal effect; % of control where 0% means no effect; nearly all actives have a fitted effect of over 45% in size
#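 Huntington model: PC12 line, ecdysone-inducible HTTQ103 exon1–GFP, tebufenozide 100 nM. Test articles in a dose series. Endpoint luminescence from cellular ATP.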
# KDM4E inh – inhibitors of human JMJD2E histone demethylase. JMJD2E catalytic domain, FDH-coupled NADH fluorescence (FDH is formaldehyde dehydrogenase). Potency, µM (series often up to 57.1 µM), inactives show at the highest dose activity change, negative = inhibition, actives largely listed as inhibitors. 230,000 tested, 1.6% active; active means well fitted inhibition curve with a large enough effect, not every such curve was filed as active; inconclusive means small, poorly fitted or top-dose-only effect, or another doubt; inactive means no such curve, though single readings can be large or run the other way;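 further: potency means the concentration at half of the fitted maximal effect; 0% = wells with enzyme and -100% = buffer wells without enzyme; nearly all actives have a fitted effect of over 50% in size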
# Target sequence (B2RXH2 1-337 limits assumed): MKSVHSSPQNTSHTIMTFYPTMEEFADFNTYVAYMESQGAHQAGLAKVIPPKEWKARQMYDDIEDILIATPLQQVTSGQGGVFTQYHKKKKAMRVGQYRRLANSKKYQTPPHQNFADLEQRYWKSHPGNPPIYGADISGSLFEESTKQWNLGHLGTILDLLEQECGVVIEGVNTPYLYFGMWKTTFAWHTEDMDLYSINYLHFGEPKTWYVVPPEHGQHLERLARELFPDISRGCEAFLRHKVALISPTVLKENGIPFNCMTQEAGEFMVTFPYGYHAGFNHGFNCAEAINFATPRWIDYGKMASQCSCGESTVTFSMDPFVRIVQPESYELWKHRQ
# ALDH1A1 inh – blocks purified human ALDH1A1 activity; Purified ALDH1A1, NADH fluorescence, propionaldehyde substrate; Potency, µM (doses to about 75.3 µM), for inactives: at the highest dose activity, negative = inhibition, most hits filed as inhibitors; 220,000 tested, 7.3% active; P00352; active means well fitted inhibition curve with a large enough effect, not every such curve was filed as active; inconclusive means small, poorly fitted or top-dose-only effect, or another doubt; inactive means no such curve, though single readings can be large or run the other way;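 further: potency means the concentration at half of the fitted maximal effect; plate controls were no enzyme wells and a reference inhibitor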
# CBFb-RUNX1 inh – blocks binding between human CBF-beta and RUNX1; AlphaScreen CBFb-His/RUNX1-biotin binding, biochemical; Potency, µM (series often up to 59.8 µM), without a hit: at the top dose activity, negative = inhibition, actives largely listed as inhibitors; 230,000 tested, under 10 active; Q01196+Q13951; AID 1477; further: % of control where 0% means no effect
#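 Room-temperature protein-protein interaction test with 30 nM each of His-tagged CBF-beta and biotinylated RUNX1, 15 min with compound, then 90 min with nickel plus streptavidin beads. Signal read in AlphaScreen mode.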
# The depositor's hits bear a star; ? = inconclusive; . = no result given; ! = not confirmed by another sample; [ ] = another dose, or the depositor's remark. Unless noted, the call rests on the fitted dose curve; in most records, active means well fitted curve in the direction sought with a large enough effect; inconclusive means small, poorly fitted or top-dose-only effect, or another doubt; inactive means no such curve, though single readings can be large; an effect the other way counts as inactive or inconclusive.
SMILES,HPGD block,HttQ103 aggreg,HTT cytoprotect,KDM4E inh,ALDH1A1 inh,CBFb-RUNX1 inh
O=C1NC(=O)N(Cc2ccccc2)C(=O)/C1=C/c1cnn(-c2ccccc2)c1,.,4.6%,-42.3%,?,10µM*,0.1%
Oc1ccc(Cl)cc1Cl,-10.0%,.,2.8%,.,-5.2%,6.6%[21.7 µM]
CC(=O)OC[C@]12C[C@H](OC(=O)CC(C)C)C(C)=C[C@H]1O[C@H]1[C@H](O)[C@@H](OC(C)=O)[C@@]2(C)[C@]12CO2,-0.6%,.,-320.0%,5.8%,-9.9%,-1.5%
CN1C(=O)/C(=C/c2cccn2-c2ccc3ccccc3c2)C(=O)NC1=S,14.1µM*,-3.1%,0.1%,-2.2%,?,?
C[C@@H]1O[C@@H](O[C@H]2CC[C@@H](O[C@H]3[C@H](O)C[C@H](c4ccc5c(c4O)C(=O)C4=C(C5=O)[C@@]5(O)C(=O)C[C@](C)(O[C@H]6CC[C@H](O[C@H]7C=CC(=O)[C@H](C)O7)[C@H](C)O6)C[C@@]5(O)C=C4)O[C@@H]3C)O[C@H]2C)C=CC1=O,.,.,.,.,.,-10.4%
O=C(c1ccc(N2CCCCC2)c([N+](=O)[O-])c1)N1CCC2(CC1)OCCO2,.,-5.0%,-44.2%,-9.0%,?,-6.0%
CCOC(=O)C(O)(c1ccc(N(CC)C(=O)OC)cc1)C(F)(F)F (configuration not stated),-13.4%,1.58µM*,-2.5%[0.074 µM],-3.0%,3.5%,13.3%
COc1ccc2c(c1)[C@]13CCCC[C@@H]1[C@H](C2)N(C)CC3,.,.,4.8%[1.9 µM],.,.,.
CC(CO)(CO)N=Cc1c(O)n(-c2cccc3ccccc23)c(=O)[nH]c1=O,-4.2%,25.7%,-4.6%,-1.5%,0.6%,1.3%
O=C(N/N=C/c1c(O)n(-c2cccc3ccccc23)c(=O)[nH]c1=O)c1ccncc1,.,9.8%[9.22 µM],11.0%[10 µM],12.6µM*,.,?
O=C(c1ccc2c(=O)n(Cc3ccc4c(c3)OCO4)c(=S)[nH]c2c1)N1CCC2(CC1)OCCO2,31.6µM*,-17.3%,-3.5%,1.0%,?,4.3%
COC[C@@H]1OC(=O)c2coc3c2[C@]1(C)C1=C(C3=O)[C@H]2CCC(=O)[C@]2(C)C[C@@H]1OC(C)=O,.,.,-21.4%[1.9 µM],.,.,.
CCC(Cl)[N+](=O)[O-] (configuration not stated),1.1%,.,-0.8%,.,?,-9.5%[21.7 µM]
O=C1C=Cc2ccccc2C1=O,7.94µM*,-3.3%,.,14.1µM*,14.1µM*,-28.8%
O=C1NC(=O)C(=Cc2ccccc2OCCOc2ccc([N+](=O)[O-])cc2)C(=O)N1,.,-1.3%,-36.0%,-29.0%,14.1µM*,-1.4%
C/C(=N\NC(=S)Nc1ccccc1)c1c(O)n(C)c(=O)n(C)c1=O,?,-8.1%,8.3%[10 µM],-0.1%,0.794µM*,-10.4%
COc1ccc(N2CC(C(=O)NCc3ccco3)CC2=O)cc1 (configuration not stated),.,16.9%,-5.9%,-9.1%,25.1µM*,-15.2%
CCC(C)N1CCN(C(=O)Cc2ccccc2)CC1 (configuration not stated),3.5%,8.3%,3.0%,?,-7.5%,0.2%
C=C1C(O)C2OC3(CCC(/C=C/C(C)C4CC(C)=CC5(OC(CC(C)(O)C(=O)O)CCC5O)O4)O3)CCC2OC1C(O)CC(C)C1OC2(CCCCO2)CCC1C (configuration not stated),-1.6%,.,16.1%[1.9 µM],.,3.4%[2.48 µM],-15.8%[2.36 µM]
Cn1cc(/C=C(\C(=O)O)C(C(=O)O)=C2CCCCC2)c2ccccc21,.,-0.3%[9.22 µM],-46.2%,-11.8%,?,-4.0%
O=C(O)C(Cl)(Cl)Br,-6.6%,.,-9.0%,.,-12.0%,9.8%[21.7 µM]
CCOC(=O)N(CC)c1ccc(C(O)(C(=O)OCC)C(F)(F)F)cc1 (configuration not stated),-0.9%,-9.3%,-1.1%,-0.1%,2.8%,8.0%
COc1cc(C=C2C(=O)NC(=O)NC2=O)ccc1OCc1ccc([N+](=O)[O-])cc1,.,11.9%,-26.7%,?,15µM*,-6.3%
c1cc2cc(c1)C[n+]1ccc(c3ccccc31)NCc1ccc(cc1)CNc1cc[n+](c3ccccc13)C2,-21.4%,.,-29.4%[1.9 µM],17.8µM*,?,3.9%[21.7 µM]

# Assay outcomes as filed in PubChem BioAssay.
